# DT40 TDP1 no CPT = qHTS for Inhibitors of human tyrosyl-DNA phosphodiesterase 1 (TDP1): qHTS in cells in absence of CPT | DT40 Tdp1-/- hTDP1 cells, no CPT, ATP luminescence, 48 h | Potency, µM (top dose mostly 46.2 µM), for the others: at the top dose activity change, negative = growth inhibition, hits mostly inhibitors | hit rate 15% among 420,000 | AID 686978, 2013; note: % is set by controls: 0 for no effect and ±100 for the full control effect; nearly all actives have a fitted effect of over 55% in size
#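 Chicken DT40 Tdp1-/- cells complemented with human TDP1, screened without camptothecin (DMSO vehicle only), 400 cells/well. Compounds pin-transferred, cells incubated at 37 °C for at least 48 hr. Growth read as ATP-dependent luminescence (CellTiter-Glo, 30 min at RT).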
# ClpP mod = qHTS Assay for Activators of ClpP | hit rate 1.9% among 340,000 | purified B. subtilis ClpP, FRET peptide cleavage, 20 min | Potency, µM (series often up to 57.5 µM), for inactives: at the highest dose activity change, negative = active; active = well fitted falling curve with a large enough effect; inconclusive = small, poorly fitted or top-dose-only effect; inactive = no such curve, though single readings can be large or run the other way; note: the source files actives as falling curves though it sought activators and does not explain the sign; nearly all actives have a fitted effect of over 65% in size
# Target sequence (P80244 whole entry, looked up): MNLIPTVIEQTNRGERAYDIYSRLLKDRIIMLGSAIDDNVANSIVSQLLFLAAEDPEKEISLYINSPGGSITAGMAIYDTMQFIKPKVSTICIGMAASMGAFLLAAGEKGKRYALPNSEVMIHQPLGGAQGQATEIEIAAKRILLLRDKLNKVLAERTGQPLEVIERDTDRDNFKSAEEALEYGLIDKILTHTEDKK
#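 FRET quenching reversal measured ClpP activation: 10 microg/mL B. subtilis ClpP at pH 8 with the FRET-FV decapeptide, read at 430 nm after 320 nm excitation. The 20-min minus 0-min signal was scaled between DMSO/no-enzyme wells and ADEP (5.8 microM final).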
# DT40 TDP1 CPT = growth inhibition of DT40 Tdp1-/-;hTDP1 cells with camptothecin (screen for TDP1 inhibitors). chicken DT40 Tdp1-/-;hTDP1 cells + 20 nM CPT, ATP luminescence, 48 h. Potency, µM (titrated, usually from 46.2 µM), without a hit: at the top dose activity change, negative = growth inhibition, most hits filed as inhibitors. hit rate 12% among 420,000. AID 686979; note: % is set by controls: 0 for no effect and ±100 for the full control effect; nearly all actives have a fitted effect of over 55% in size
#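 Chicken DT40 Tdp1-/- cells complemented with human TDP1, 400 cells/well, exposed to compounds plus 20 nM camptothecin for at least 48 h at 37 C; viability read as ATP content by CellTiter-Glo luminescence.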
# TDP1 inh = TDP1 (human) enzyme inhibition | Q9NUW8 | AID 485290 | recombinant TDP1, AlphaScreen DNA substrate cleavage | Potency, µM (top dose mostly 130 µM), for inactives: top-dose activity change, negative = inhibition, actives largely listed as inhibitors | hit rate 0.28% among 350,000; note: % is set by controls: 0 for no effect and ±100 for the full control effect; nearly all actives have a fitted effect of over 40% in size
#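 Tdp1 1 nM final; 15 min RT w/ cpd; substrate 15 nM, 5 min; beads 10 ug/ml, 10 min; AlphaScreen read. Neg ctrl: no enzyme.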
# The depositor's hits bear a star; ? = inconclusive; · = no result shown. In the library only some 17% were active in any assay of this set; here they are far more common. Unless noted, calls come from the whole dose curve; as a rule, active = well fitted curve in the direction sought with a large enough effect; inconclusive = small, poorly fitted or top-dose-only effect, or another doubt; inactive = no such curve, though single readings can be large; an effect the other way counts as inactive or inconclusive. Potency is the fitted concentration of half-maximal effect.
SMILES,DT40 TDP1 no CPT,ClpP mod,DT40 TDP1 CPT,TDP1 inh
CCN1CCSc2ccc(C(=O)NCc3cc(Br)ccc3OC)cc21,?,4%,16µM*,·
CCOc1ccc(C(C)(C)C)cc1S(=O)(=O)n1nc(C)cc1C,11µM*,2%,?,-2%
Cc1nsc(Nc2ccc([N+](=O)[O-])cc2)c1C#N,2.3µM*,·,2.6µM*,6%
COC(=O)CC(NC(=O)c1cccs1)c1ccc(OC)c(OC)c1 (stereo not given),14%,1%,0%,3%
CC(C)c1ccc(/C=C/c2ccc(=O)n(C)n2)cc1,-4%,·,12%,3%
CC(C)NC(=O)Nc1cccc2c1O[C@H](CN(C)C(=O)NC1CCCCC1)[C@@H](C)CN([C@H](C)CO)C2=O,-3%,-7%,-16%,0%
c1ccc(Cn2cc(CSc3ccccc3)nn2)cc1,-22%,-1%,9%,-5%
CSCc1c(C(=O)Nc2ccc(N3CCOCC3)cc2)oc2ccccc12,-24%,14%,-18%,1%
Cc1ccc(NC(=O)COc2ccccc2C(N)=O)cc1S(=O)(=O)N1CCCCCC1,3.7µM*,-2%,4.1µM*,2%
CCc1ccc(-c2cc(C)no2)cc1S(=O)(=O)NCc1ccco1,?,2%,21µM*,2%
CN(C)S(=O)(=O)N1CCC(Oc2ccc(C(=O)NC3CCCCC3)cc2)CC1,?,?,-32%,8%
Cc1ccc(C)c(N2CCN(C(=S)NC3CCCCC3)CC2)c1,-14%,2%,-2%,0%
Cc1ccc(/C=N/NC(=O)c2cc(-c3ccncc3)nc3ccccc23)o1,2.6µM*,-1%,2.9µM*,6%
COc1ccc(CNC(=O)c2ccc(CS(=O)(=O)c3ccccc3OC)o2)cc1,?,-1%,-28%,-3%
CCCCOc1cccc(/C=N/NC(=O)c2csc(C)c2C)c1,23µM*,-3%,?,1%
COC(=O)CC(=O)CSc1nc2c(cc1C#N)CCCCC2,0%,205%,7%,0%
Cc1ccc([C@H]2Nc3ccc(S(=O)(=O)Nc4cccc(Cl)c4C)cc3[C@H]3C=CC[C@H]32)cc1,?,-1%,?,4%
Cc1csc(NC(=O)CCc2c(C)nc3cc(-c4ccc(Cl)cc4)nn3c2C)n1,13µM*,?,18µM*,-3%
Cc1ccsc1C(=O)N1CCCC(C)(C(=O)NS(=O)(=O)C2CC2)C1 (stereo not given),?,2%,-55%,·
CCCCN1CCc2c([nH]c3ccccc23)C1=O,-4%,20µM*,-1%,-5%
CNC(=S)N1CCN(c2cccc(OC)c2)CC1,-12%,1%,-5%,-5%
Cc1c(Br)c([N+](=O)[O-])nn1CCCC(=O)N1CCN(c2ccccc2)CC1,?,14µM*,-7%,6%
O=c1c(-c2cccc(F)c2)nc2cncnc2n1Cc1ccccc1Cl,-14%,·,-4%,·
Cc1ccc(C(=O)Nc2ccc(S(=O)(=O)O)c3cc(S(=O)(=O)O)cc(S(=O)(=O)O)c23)cc1NC(=O)c1cccc(NC(=O)Nc2cccc(C(=O)Nc3cc(C(=O)Nc4ccc(S(=O)(=O)O)c5cc(S(=O)(=O)O)cc(S(=O)(=O)O)c45)ccc3C)c2)c1,?,-3%,8%,4.5µM*
